Where “and” joins values, the source holds several entries; their conditions need not be identical. Identical values can stand only once. Inconclusive results are not listed. Calls of active or inactive are those of the source. Calls follow the shape of the dose curve; as a rule, active = well fitted curve in the direction sought with a large enough effect; inconclusive = small, poorly fitted or top-dose-only effect, or another doubt; inactive = no such curve, though single readings can be large; an effect the other way counts as inactive or inconclusive.
Tests used:
[1] = target: Cytochrome P450 3A7 (Homo sapiens) (UniProt P24462); assay: Cytochrome P450 family 3 subfamily A member 7 (CYP3A7) small molecule antagonists: luciferase biochemical qHTS assay (AID 1963596); also: nearly all actives have a fitted effect of over 40% in size; as to activity change, negative = inhibition: % is scaled to controls: 0 for no effect and ±100 for the full control effect
Sequence of Cytochrome P450 3A7 (Homo sapiens) (P24462 whole entry, looked up): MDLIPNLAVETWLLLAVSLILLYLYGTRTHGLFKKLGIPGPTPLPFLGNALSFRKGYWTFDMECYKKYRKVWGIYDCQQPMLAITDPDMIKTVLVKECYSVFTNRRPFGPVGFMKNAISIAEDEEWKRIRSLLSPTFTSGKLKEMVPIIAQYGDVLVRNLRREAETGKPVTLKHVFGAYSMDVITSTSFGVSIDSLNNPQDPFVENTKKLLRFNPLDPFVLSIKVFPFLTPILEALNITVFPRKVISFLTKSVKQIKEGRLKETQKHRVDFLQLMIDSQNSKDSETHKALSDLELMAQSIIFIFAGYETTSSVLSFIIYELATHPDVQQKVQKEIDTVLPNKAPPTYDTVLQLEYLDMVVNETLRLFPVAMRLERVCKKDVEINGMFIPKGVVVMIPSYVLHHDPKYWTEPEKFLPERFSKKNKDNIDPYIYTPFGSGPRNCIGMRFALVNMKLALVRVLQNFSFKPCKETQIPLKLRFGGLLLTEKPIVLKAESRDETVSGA
Procedure, shortened: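 Enzyme-substrate mix + cpd (DMSO), 10 min RT; + NADPH regen system, 1 h RT; + luciferin detection reagent, 20 min RT; luminescence read. Proluciferin substrate, P450-Glo format, 1536-well qHTS.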

[2] = Viability qHTS for spleen associated tyrosine kinase inhibitor (SYKi) drug resistant MV4-11 cells (AID 1963824); also: nearly all actives have a fitted effect of over 35% in size
Procedure, shortened: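 SYK inhibitor-resistant MV4-11 AML cells, 500 per well, added to predispensed compounds and incubated 72 hr at 37 C, 5% CO2. Viability measured by CellTiter-Glo luminescence after 10 min at room temperature.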

[3] = Quantitative highthroughput screen to assess conditional lethalithy of NOMO1 cells grown in RPMI1640 with untreated serum (RPMI+s) (AID 1963876); also: nearly all actives have a fitted effect of over 35% in size;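 as to Viability: 100% = DMSO wells and 0% = empty wells without cells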
Procedure, shortened: (§1)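 Each medium arm—HPLM with 10% dialyzed FBS, or RPMI1640 with 5 mM glucose and 10% untreated or dialyzed FBS—was screened against an 11-point, 3-fold compound titration for 48 h at 37 °C, with CellTiter-Glo luminescence as endpoint.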

[4] = Quantitative highthroughput screen to assess conditional lethalithy of NOMO1 cells grown in RPMI1640 with dialyzed fetal bovine serum (RPMI+ds) (AID 1963877); also: nearly all actives have a fitted effect of over 30% in size;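 as to Viability: series mostly up to about 46 µM; 100% = DMSO control wells and 0% = empty wells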
Procedure, shortened: as §1

[5] = Quantitative highthroughput screen to assess conditional lethalithy of NOMO1 cells grown in Human Plasma-Like Medium with dialyzed fetal bovine serum (HPLM+ds) (AID 1963878); also: nearly all actives have a fitted effect of over 35% in size;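 as to Viability: 100% = DMSO wells and 0% = empty wells on each plate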
Procedure, shortened: as §1

[6] = Quantitative highthroughput screen to assess conditional lethalithy of P12 Ichikawa cells grown in Human Plasma-Like Medium with dialyzed fetal bovine serum (HPLM+ds) (AID 1963879); settings: Potency: viability; also: nearly all actives have a fitted effect of over 35% in size; as to Viability: series mostly up to about 46 µM
Procedure, shortened: as §1

[7] = Quantitative highthroughput screen to assess conditional lethalithy of P12 Ichikawa cells grown in RPMI1640 with dialyzed fetal bovine serum (RPMI+ds) (AID 1963880); settings: Potency: P12-Ichikawa viability; also: nearly all actives have a fitted effect of over 35% in size;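 as to Viability: 100% = DMSO wells and 0% = empty wells on each plate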
Procedure, shortened: as §1

[8] = Quantitative highthroughput screen to assess conditional lethalithy of SEM cells grown in Human Plasma-Like Medium with dialyzed fetal bovine serum (HPLM+ds) (AID 1963882); also: nearly all actives have a fitted effect of over 35% in size; as to Viability: series mostly up to about 46 µM
Procedure, shortened: as §1

[9] = Quantitative highthroughput screen to assess conditional lethalithy of SEM cells grown in RPMI1640 with unreated serum (RPMI+s) (AID 1963883); also: nearly all actives have a fitted effect of over 35% in size;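 as to Viability: 100% = DMSO wells and 0% = empty wells without cells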
Procedure, shortened: as §1

[10] = Quantitative highthroughput screen to assess conditional lethalithy of SEM cells grown in RPMI1640 with dialyzed fetal bovine serum (RPMI+ds) (AID 1963884); also: nearly all actives have a fitted effect of over 35% in size;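 as to Viability: series mostly up to about 46 µM; 100% = DMSO control wells and 0% = empty wells without cells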
Procedure, shortened: as §1

[11] = Cellular viability qHTS for adrenocortical cancer (ACC) cell line SW-13 (AID 1963989); settings: SW-13 ACC cells viability, CellTiter-Glo, 48 h; activity (max response): stronger effect = lower value; also: nearly all actives have a fitted effect of over 65% in size;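 as to activity (max response): cells grown in serum-free medium with ITS supplement; % is scaled to controls: 0 for no effect and ±100 for the full control effect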
Procedure, shortened: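 Viability was read as CellTiter-Glo luminescence after 48 h compound treatment (up to 46 uM final) of SW-13 cells grown serum-free; titration curves were fit with a four-parameter logistic model to give IC50 and efficacy.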

[12] = Cellular viability qHTS for adrenocortical cancer (ACC) cell line NCI-H295R (AID 1963990); also: nearly all actives have a fitted effect of over 60% in size;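 as to activity change, negative = viability loss: 0% = DMSO only wells and -100% = full killing with cytotoxic reference compound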
Procedure, shortened: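 CellTiter-Glo ATP luminescence, read 48 h after compound addition, measured viability of NCI-H295R adrenocortical cells grown serum-free with ITS. Final concentrations spanned up to 46 uM. Data normalized to DMSO and doxorubicin, fitted for IC50 and maximal response.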

[13] = Quantitative highthroughput screen to assess conditional lethalithy of P12 Ichikawa cells grown in RPMI1640 with untreated serum (RPMI+s) (AID 1963881); settings: Potency: viability; also: nearly all actives have a fitted effect of over 35% in size;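 as to Viability: series mostly up to about 46 µM; 100% = DMSO wells and 0% = empty wells without cells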
Procedure, shortened: as §1
Potency is read from the fitted curve at half-maximal effect.

CC(C(=O)O)c1ccc(C(=O)c2cccs2)cc1 (centres undefined)
inactive: Potency [1] | Potency [2]

Clc1ccc2c(c1)C1=NCCN1c1c(-c3noc(C4CC4)n3)ncn1-2
inactive: Potency [1] | Potency [2]

CC1COc2c(N3CCN(C)CC3)c(F)cc3c(=O)c(C(=O)O)cn1c23 (centres undefined)
inactive: Potency [1] | Potency [3] | Potency [4] | Potency [5] | Potency [6] | Potency [7] | Potency [8] | Potency [9] | Potency [10] | activity (max response) [11] 4.41% and 9.62% | Potency [12]
active: Potency [2] 8.41 µM

CCCN1CCC(c2cccc(S(C)(=O)=O)c2)CC1
inactive: Potency [1] | Potency [2]

CCc1cc2c(=O)c(-c3nc4ccccc4s3)coc2c(CN2CCCCC2)c1O
inactive: Potency [1] | Potency [2]

CCN(CCO)CCCC(C)Nc1ccnc2cc(Cl)ccc12 (centres undefined)
inactive: activity change, negative = inhibition [1] 10.6% [at 4.83 µM] | viability, % of control [2] 88.8% [at 4.97 µM] | activity (max response) [11] 4.84% and 9.37% | activity change, negative = viability loss [12] 1.42% [at 3.81 µM] and 0.71% [at 3.81 µM]
active: Potency [3] 10.5 µM | Potency [6] 4.18 µM | Potency [13] 10.5 µM

CC(C)NCC(O)COc1ccc(COCCOC(C)C)cc1 (centres undefined)
inactive: Potency [1] | Potency [2] | Potency [3] | Potency [5] | Potency [6] | Potency [7] | Potency [13] | Potency [8] | Potency [9] | Potency [10] | activity (max response) [11] 0.903% | Potency [12]

COc1cc2c(c(OC)c1OC)-c1ccc(OC)c(=O)cc1[C@@H](NC(C)=O)CC2
active: Potency [2] 16.8 nM and 14.8 nM | Potency [11] 25.9 nM and 35.5 nM | Potency [12] 92 nM and 100 nM
inactive: Potency [1] | Potency [3] | Potency [9] | Potency [10]

COc1ccc(Sc2ccc(NC(=O)c3ccccc3Cl)cc2C#N)cc1
inactive: Potency [1]
active: Potency [2] 25.9 µM

CC1(C)CC(=O)c2c(C(F)(F)F)nn(-c3ccc(C(N)=O)c(NC4CCC(OC(=O)CN)CC4)c3)c2C1 (centres undefined)
active: Potency [1] 15.1 µM | Potency [2] 51.7 nM and 37.2 nM | Potency [3] 0.372 µM | Potency [4] 0.296 µM | Potency [5] 0.332 µM | Potency [9] 0.264 µM | Potency [10] 0.296 µM | Potency [11] 282 nM | Potency [12] 0.501 µM

CCN1CCC[C@@H]1CNC(=O)c1ccc2c(c1)NC(=O)c1cccc(C)c1S2
active: Potency [1] 20 µM | Potency [2] 20.6 µM

CS(=O)c1ccc(-c2nc(-c3ccc(F)cc3)c(-c3ccncc3)[nH]2)cc1 (centres undefined)
inactive: Potency [1] | Potency [12]
active: Potency [2] 20.6 µM | Potency [3] 6.79 µM | Potency [4] 6.79 µM | Potency [6] 9.59 µM | Potency [7] 8.55 µM | Potency [13] 7.62 µM | Potency [8] 7.62 µM | Potency [9] 2.41 µM

CCc1nc(-c2cccc(C)c2)c(-c2ccnc(NC(=O)c3ccccc3)c2)s1
active: Potency [2] 20.6 µM | Potency [11] 25100 nM | Potency [12] 28.2 µM
inactive: Potency [1] | Potency [3] | Potency [4] | Potency [8]

CCCN[C@H]1CCc2nc(N)sc2C1
active: Potency [2] 4.17 µM
inactive: Potency [1] | Potency [3] | Potency [4] | Potency [5] | Potency [6] | Potency [7] | Potency [13] | Potency [8] | Potency [9] | Potency [10] | activity (max response) [11] -1.3% and 3.21% | Potency [12]

CNC(=O)c1ccc(-c2cnc3ncc(Cc4ccc5ncccc5c4)n3n2)cc1F
inactive: Potency [1] | Potency [3] | Potency [4] | Potency [5] | Potency [6] | Potency [7] | Potency [13] | Potency [8] | Potency [9] | Potency [10] | activity (max response) [11] 0.555% | Potency [12]
active: Potency [2] 2.06 µM

CN1CCc2cc(Cl)c(O)cc2[C@@H](c2cccc3c2OCC3)C1
inactive: Potency [1]
active: Potency [2] 11.6 µM

COc1cc2c(Oc3ccc(-c4cnc(Nc5ccc(F)cc5)n(C)c4=O)cc3F)ccnc2cc1OCCCN1CCOCC1
inactive: Potency [1]
active: Potency [2] 58 nM and 29.5 nM | Potency [4] 23.5 µM | Potency [5] 20.9 µM | Potency [8] 0.166 µM | Potency [9] 1.05 µM | Potency [10] 0.0833 µM | Potency [12] 3.98 µM

C[C@@H]1CN(c2c(F)c(N)c3c(=O)c(C(=O)O)cn(C4CC4)c3c2F)C[C@H](C)N1
inactive: Potency [1] | Potency [2] | Potency [3] | Potency [4] | Potency [6] | activity (max response) [11] -1.88% | Potency [12]

CCCc1nc(C(C)(C)O)c(C(=O)O)n1Cc1ccc(-c2ccccc2-c2nn[nH]n2)cc1
inactive: Potency [1] | Potency [2] | Potency [3] | Potency [4] | Potency [5] | Potency [6] | Potency [7] | Potency [13] | Potency [8] | Potency [9] | Potency [10] | activity (max response) [11] 8.92% | Potency [12]

C[C@]12C=CC(=O)C=C1CC[C@@H]1[C@@H]2[C@@H](O)C[C@@]2(C)[C@H]1CC[C@]2(O)C(=O)COC(=O)CCC(=O)O
inactive: Potency [1] | Potency [2]

CCCNC(=O)Nc1ccc(Oc2ncnc3cc(OC)c(OC)cc23)cc1Cl
active: Potency [2] 0.517 µM
inactive: Potency [1] | Potency [3] | Potency [4] | Potency [5] | Potency [6] | Potency [7] | Potency [13] | activity (max response) [11] -6.45% | Potency [12]

From PubChem BioAssay (NCATS)
